# Laboratory results: article PMC7862700, “An all-to-all approach to the identification of sequence-specific readers for epigenetic DNA modifications on cytosine”
# Experiments:
# Assay in all cases: DAPPL (digital affinity profiling via proximity ligation, sequencing); 10 mM Tris-HCl pH 7.5, 50 mM NaCl, 1 mM DTT, 4% glycerol, room temperature, 30 min; GST-TFs on glutathione beads, 16-mer random dsDNA library, 0.1% formaldehyde crosslink after washing; high values mean tight binding
# FEV = molecular target: T1, FEV (Homo sapiens, UniProt Q99581 1-238); details: protein: recombinant; tags: N-terminal GST; dsDNA, one strand shown
# T1 sequence: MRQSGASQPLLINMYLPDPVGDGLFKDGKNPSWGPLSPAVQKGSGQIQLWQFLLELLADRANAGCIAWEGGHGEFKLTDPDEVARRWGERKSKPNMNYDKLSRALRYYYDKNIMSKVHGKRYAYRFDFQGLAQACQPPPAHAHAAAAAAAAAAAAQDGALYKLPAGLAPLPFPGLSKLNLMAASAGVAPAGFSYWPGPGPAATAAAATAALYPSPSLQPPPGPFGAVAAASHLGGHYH
# Summary of the method: (§1)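 A tag-only sample was pooled with DNA-barcoded human transcription factors that had been expressed in yeast as GST fusions and captured on glutathione beads. The pools were incubated for 30 min at room temperature with 200 nmole of a random double-stranded 16-mer DNA library in Tris/NaCl/DTT/glycerol buffer, then washed, crosslinked with 0.1% formaldehyde, proximity-ligated (BsaI/T4 ligase, 1 h, 37 °C), PCR-amplified and sequenced on an Illumina NextSeq500. Binding signal is each hexamer's read frequency for a factor divided by its frequency for the tag-only sample.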
# ETV5 = ETV5 (Homo sapiens, UniProt P41161 1-510); details: protein: recombinant; tags: N-terminal GST; dsDNA, one strand shown
# Sequence of ETV5 (P41161 whole entry): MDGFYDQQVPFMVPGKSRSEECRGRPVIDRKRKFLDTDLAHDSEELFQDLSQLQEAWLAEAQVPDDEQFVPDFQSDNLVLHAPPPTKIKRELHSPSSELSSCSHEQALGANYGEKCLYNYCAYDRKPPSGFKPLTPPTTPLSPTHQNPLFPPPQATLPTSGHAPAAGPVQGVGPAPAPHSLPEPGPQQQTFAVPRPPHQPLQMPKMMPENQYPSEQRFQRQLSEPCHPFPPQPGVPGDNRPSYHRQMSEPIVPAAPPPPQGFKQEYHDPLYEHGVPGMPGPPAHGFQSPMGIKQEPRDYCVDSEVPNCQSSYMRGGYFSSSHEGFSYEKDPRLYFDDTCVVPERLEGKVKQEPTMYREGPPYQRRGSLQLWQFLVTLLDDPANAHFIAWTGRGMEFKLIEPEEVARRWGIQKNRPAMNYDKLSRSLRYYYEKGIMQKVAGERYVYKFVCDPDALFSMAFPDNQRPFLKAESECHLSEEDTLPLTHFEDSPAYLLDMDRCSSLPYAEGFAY
# Summary of the method: as §1
# HSF1 = HSF1 (Homo sapiens, UniProt Q00613 1-529); details: protein: recombinant; tags: N-terminal GST; chain copies: 3; dsDNA, one strand shown
# Sequence of HSF1 (Q00613 whole entry): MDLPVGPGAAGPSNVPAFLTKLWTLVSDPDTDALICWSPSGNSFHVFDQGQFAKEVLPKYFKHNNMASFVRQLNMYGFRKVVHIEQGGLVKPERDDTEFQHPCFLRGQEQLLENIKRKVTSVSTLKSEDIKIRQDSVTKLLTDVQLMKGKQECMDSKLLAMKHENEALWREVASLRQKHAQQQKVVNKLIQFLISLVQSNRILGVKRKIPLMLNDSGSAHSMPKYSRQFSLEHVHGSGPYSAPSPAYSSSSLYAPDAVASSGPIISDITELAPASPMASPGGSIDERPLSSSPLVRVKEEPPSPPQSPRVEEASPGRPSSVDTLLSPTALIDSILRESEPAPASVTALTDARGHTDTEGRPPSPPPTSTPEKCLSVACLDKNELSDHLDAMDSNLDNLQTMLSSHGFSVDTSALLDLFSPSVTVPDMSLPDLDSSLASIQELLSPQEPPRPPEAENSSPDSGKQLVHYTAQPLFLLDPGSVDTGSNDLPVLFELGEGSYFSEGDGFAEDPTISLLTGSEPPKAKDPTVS
# Summary of the method: as §1
# SPIC = molecular target: T2, SPIC (Homo sapiens, UniProt Q8N5J4 1-248); details: protein: recombinant; tags: N-terminal GST; dsDNA, one strand shown
# T2 sequence: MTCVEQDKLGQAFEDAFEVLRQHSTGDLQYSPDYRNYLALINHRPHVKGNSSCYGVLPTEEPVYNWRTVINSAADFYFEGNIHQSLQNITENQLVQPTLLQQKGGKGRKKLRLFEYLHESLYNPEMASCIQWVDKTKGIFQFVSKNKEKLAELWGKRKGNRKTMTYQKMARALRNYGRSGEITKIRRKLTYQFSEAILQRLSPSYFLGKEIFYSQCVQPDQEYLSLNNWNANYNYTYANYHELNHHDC
# Summary of the method: as §1
# ELF4 = ELF4 (Homo sapiens, UniProt Q99607 1-663); details: protein: recombinant; tags: N-terminal GST; dsDNA, one strand shown
# Sequence of ELF4 (Q99607 whole entry): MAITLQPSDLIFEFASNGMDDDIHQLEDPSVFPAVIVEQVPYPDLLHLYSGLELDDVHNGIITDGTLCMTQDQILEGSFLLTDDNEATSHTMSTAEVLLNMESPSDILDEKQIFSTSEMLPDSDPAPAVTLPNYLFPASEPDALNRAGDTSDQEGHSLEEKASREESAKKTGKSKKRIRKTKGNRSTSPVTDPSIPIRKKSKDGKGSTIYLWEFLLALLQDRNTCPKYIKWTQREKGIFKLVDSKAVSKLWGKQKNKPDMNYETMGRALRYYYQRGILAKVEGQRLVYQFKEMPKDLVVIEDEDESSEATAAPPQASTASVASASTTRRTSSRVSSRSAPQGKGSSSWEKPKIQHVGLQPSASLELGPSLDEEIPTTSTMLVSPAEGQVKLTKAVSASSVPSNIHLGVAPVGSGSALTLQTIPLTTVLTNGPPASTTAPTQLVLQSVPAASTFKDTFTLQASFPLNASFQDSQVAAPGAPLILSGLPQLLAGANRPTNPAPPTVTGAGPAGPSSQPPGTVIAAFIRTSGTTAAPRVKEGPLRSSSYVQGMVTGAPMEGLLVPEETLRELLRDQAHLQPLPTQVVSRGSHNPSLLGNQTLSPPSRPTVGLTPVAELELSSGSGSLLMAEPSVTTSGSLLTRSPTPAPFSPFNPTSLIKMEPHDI
# Summary of the method: as §1
# ELK4 = molecular target: T3, ELK4 (Homo sapiens, UniProt P28324-2 1-405); details: protein: recombinant; tags: N-terminal GST; dsDNA, one strand shown
# T3 sequence: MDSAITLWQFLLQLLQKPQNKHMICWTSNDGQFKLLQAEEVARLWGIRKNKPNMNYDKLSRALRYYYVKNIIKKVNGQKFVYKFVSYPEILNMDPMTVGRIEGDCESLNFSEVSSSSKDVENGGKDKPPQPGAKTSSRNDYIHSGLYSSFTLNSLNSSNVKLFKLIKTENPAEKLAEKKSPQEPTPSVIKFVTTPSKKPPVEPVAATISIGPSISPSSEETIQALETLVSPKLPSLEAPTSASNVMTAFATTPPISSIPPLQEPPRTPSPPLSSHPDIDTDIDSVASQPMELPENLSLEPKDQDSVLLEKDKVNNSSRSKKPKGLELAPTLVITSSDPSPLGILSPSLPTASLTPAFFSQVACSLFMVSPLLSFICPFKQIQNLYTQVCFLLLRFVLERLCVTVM
# Summary of the method: as §1
# ETV2 = molecular target: T4, ETV2 (Homo sapiens, UniProt O00321 1-342); details: protein: recombinant; tags: N-terminal GST; dsDNA, one strand shown
# T4 sequence: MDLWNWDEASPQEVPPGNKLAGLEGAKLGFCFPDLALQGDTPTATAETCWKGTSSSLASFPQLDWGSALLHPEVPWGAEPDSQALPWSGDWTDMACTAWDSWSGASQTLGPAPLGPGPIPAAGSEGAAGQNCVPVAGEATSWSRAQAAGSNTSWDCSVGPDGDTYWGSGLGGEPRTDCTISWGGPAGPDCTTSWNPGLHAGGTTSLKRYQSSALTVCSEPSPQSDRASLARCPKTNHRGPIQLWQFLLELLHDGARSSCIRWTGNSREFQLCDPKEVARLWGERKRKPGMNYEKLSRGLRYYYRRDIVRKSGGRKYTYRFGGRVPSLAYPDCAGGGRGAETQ
# Summary of the method: as §1
# ELF3 = molecular target: T5, ELF3 (Homo sapiens, UniProt P78545 1-371); details: protein: recombinant; tags: N-terminal GST; dsDNA, one strand shown
# T5 sequence: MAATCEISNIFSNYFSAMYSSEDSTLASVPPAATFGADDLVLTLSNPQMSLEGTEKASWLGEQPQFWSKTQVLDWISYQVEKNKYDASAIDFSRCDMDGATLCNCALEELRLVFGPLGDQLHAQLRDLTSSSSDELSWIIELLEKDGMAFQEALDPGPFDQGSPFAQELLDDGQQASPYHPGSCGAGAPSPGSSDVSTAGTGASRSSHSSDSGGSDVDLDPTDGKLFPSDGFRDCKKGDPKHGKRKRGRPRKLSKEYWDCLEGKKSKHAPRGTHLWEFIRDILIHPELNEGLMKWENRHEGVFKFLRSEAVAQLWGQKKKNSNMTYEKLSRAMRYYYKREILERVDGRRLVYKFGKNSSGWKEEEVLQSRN
# Summary of the method: as §1
# CRX = CRX (Homo sapiens, UniProt O43186 1-299); details: protein: recombinant; tags: N-terminal GST; dsDNA, one strand shown
# Sequence of CRX (O43186 whole entry): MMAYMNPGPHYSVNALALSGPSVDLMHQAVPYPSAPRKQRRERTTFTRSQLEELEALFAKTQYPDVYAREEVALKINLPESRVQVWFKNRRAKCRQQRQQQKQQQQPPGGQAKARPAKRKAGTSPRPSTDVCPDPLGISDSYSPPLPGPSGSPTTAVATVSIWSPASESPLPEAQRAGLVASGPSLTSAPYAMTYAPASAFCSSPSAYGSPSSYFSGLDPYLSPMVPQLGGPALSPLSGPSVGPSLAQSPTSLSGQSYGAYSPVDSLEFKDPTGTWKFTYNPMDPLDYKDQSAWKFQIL
# Summary of the method: as §1
# ETV1 = ETV1 (Homo sapiens, UniProt P50549 1-477); details: protein: recombinant; tags: N-terminal GST; dsDNA, one strand shown
# Sequence of ETV1 (P50549 whole entry): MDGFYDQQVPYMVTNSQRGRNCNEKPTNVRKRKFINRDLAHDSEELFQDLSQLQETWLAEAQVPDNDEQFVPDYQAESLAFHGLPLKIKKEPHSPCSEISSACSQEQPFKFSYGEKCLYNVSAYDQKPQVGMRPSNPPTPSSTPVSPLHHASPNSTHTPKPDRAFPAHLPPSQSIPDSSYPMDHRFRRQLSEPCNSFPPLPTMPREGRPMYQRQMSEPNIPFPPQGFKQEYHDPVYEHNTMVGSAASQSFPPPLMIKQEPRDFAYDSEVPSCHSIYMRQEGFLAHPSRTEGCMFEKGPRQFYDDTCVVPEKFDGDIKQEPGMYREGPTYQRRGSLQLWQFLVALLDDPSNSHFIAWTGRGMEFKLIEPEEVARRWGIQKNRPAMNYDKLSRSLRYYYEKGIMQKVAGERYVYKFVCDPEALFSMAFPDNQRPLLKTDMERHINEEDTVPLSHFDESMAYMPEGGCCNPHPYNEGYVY
# Summary of the method: as §1
# ERF = molecular target: T6, ERF (Homo sapiens, UniProt P50548 1-548); details: protein: recombinant; tags: N-terminal GST; dsDNA, one strand shown
# T6 sequence: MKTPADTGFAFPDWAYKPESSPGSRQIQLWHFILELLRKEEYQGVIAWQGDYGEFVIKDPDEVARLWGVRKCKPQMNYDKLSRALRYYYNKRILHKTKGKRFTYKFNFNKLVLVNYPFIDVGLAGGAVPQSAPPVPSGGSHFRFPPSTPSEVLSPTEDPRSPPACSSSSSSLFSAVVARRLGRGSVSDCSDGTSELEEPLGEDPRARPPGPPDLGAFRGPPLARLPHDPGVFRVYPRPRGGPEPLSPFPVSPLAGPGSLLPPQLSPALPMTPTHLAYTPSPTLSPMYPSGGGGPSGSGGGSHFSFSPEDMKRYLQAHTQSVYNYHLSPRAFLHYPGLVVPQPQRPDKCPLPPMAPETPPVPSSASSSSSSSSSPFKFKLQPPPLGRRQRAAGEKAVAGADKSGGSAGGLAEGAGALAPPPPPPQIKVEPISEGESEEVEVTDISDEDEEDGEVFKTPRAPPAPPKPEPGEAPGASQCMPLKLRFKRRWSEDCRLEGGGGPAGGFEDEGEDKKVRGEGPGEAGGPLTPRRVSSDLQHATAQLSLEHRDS
# Summary of the method: as §1
# ETV3L = molecular target: T7, ETV3L (Homo sapiens, UniProt Q6ZN32 1-361); details: protein: recombinant; tags: N-terminal GST; dsDNA, one strand shown
# T7 sequence: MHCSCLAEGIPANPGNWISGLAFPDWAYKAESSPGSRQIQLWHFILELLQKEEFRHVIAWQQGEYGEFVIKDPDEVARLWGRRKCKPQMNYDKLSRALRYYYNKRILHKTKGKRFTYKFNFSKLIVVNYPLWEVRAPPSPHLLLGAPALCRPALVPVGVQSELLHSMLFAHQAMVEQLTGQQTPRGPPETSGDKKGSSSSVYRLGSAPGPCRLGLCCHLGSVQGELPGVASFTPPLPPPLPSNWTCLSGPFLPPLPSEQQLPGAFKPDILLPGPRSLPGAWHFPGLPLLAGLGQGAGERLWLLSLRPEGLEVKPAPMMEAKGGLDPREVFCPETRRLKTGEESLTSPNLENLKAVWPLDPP
# Summary of the method: as §1
# ETS2 = molecular target: T8, ETS2 (Homo sapiens, UniProt P15036 1-469); details: protein: recombinant; tags: N-terminal GST; dsDNA, one strand shown
# T8 sequence: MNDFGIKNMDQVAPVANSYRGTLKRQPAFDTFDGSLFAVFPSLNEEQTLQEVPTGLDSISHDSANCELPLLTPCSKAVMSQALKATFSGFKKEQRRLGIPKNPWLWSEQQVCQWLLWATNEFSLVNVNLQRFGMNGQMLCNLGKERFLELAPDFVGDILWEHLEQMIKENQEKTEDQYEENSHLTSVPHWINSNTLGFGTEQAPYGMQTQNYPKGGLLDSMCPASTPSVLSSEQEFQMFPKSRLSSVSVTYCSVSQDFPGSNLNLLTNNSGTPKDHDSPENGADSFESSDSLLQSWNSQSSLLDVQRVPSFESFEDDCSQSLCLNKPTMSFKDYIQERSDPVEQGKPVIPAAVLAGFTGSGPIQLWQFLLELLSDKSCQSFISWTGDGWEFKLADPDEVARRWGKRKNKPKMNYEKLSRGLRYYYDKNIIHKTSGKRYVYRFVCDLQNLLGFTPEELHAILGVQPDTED
# Summary of the method: as §1
# SPDEF = molecular target: T9, SPDEF (Homo sapiens, UniProt O95238 1-335); details: protein: recombinant; tags: N-terminal GST; dsDNA, one strand shown
# T9 sequence: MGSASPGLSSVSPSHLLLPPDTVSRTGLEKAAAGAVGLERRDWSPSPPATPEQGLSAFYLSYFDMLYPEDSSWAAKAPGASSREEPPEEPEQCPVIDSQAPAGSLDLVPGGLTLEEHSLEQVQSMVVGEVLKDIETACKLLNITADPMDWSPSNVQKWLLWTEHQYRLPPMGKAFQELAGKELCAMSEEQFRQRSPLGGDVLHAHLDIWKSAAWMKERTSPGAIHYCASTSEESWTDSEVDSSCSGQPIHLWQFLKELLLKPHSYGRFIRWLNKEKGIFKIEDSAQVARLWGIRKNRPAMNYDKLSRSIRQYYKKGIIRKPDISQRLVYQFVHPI
# Summary of the method: as §1
# ETV7 = molecular target: T10, ETV7 (Homo sapiens, UniProt Q9Y603 1-341); details: protein: recombinant; tags: N-terminal GST; dsDNA, one strand shown
# T10 sequence: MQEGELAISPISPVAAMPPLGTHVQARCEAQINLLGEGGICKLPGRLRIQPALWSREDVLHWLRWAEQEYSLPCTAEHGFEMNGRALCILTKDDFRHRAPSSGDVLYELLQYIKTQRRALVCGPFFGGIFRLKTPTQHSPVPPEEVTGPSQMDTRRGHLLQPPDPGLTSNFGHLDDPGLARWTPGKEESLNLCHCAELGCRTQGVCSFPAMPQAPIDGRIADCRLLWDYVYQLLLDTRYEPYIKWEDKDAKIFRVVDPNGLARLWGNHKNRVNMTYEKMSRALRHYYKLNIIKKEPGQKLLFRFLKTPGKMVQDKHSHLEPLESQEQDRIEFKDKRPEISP
# Summary of the method: as §1
# ELF5 = molecular target: T11, ELF5 (Homo sapiens, UniProt Q9UKW6-2 1-255); details: protein: recombinant; tags: N-terminal GST; dsDNA, one strand shown
# T11 sequence: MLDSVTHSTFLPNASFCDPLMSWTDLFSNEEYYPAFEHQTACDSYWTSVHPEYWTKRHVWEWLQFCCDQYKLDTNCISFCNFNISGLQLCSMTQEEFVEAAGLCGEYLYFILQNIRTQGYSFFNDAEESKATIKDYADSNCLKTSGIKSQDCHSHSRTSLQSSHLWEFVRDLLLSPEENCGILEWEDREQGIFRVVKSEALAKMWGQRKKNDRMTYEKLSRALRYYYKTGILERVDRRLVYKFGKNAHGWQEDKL
# Summary of the method: as §1
# ETV3 = molecular target: T12, ETV3 (Homo sapiens, UniProt P41162-2 1-143); details: protein: recombinant; tags: N-terminal GST; dsDNA, one strand shown
# T12 sequence: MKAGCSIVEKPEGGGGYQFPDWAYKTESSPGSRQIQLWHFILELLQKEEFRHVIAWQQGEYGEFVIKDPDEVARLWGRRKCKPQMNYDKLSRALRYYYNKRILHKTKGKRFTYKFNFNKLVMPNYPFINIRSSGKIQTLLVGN
# Summary of the method: as §1
# ETV6 = ETV6 (Homo sapiens, UniProt P41212 1-452); details: protein: recombinant; tags: N-terminal GST; dsDNA, one strand shown
# Sequence of ETV6 (P41212 whole entry): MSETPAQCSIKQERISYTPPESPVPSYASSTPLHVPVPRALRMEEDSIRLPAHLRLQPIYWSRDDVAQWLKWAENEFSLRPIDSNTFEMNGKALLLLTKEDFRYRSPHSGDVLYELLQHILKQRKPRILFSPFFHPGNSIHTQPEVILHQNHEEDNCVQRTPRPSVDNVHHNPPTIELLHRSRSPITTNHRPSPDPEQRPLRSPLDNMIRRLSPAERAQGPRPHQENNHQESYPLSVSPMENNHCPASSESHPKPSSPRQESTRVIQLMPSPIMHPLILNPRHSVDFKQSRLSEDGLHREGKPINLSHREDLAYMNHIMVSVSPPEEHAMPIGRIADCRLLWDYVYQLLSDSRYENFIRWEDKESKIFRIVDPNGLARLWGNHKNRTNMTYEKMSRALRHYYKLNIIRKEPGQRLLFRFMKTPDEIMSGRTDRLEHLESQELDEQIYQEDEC
# Summary of the method: as §1
sequence,measurement,setting,value
CTTTCA,binding signal,FEV,"1.31 fold enrichment (6-mer frequency, TF over GST control)"
same,binding signal,ETV5,"1.26 fold enrichment (6-mer frequency, TF over GST control)"
same,binding signal,HSF1,"1.28 fold enrichment (6-mer frequency, TF over GST control)"
same,binding signal,SPIC,"1.37 fold enrichment (6-mer frequency, TF over GST control)"
same,binding signal,ELF4,"1.44 fold enrichment (6-mer frequency, TF over GST control)"
same,binding signal,ELK4,"1.54 fold enrichment (6-mer frequency, TF over GST control)"
same,binding signal,ETV2,"1.42 fold enrichment (6-mer frequency, TF over GST control)"
same,binding signal,ELF3,"1.18 fold enrichment (6-mer frequency, TF over GST control)"
same,binding signal,CRX,"1.25 fold enrichment (6-mer frequency, TF over GST control)"
same,binding signal,ETV1,"1.45 fold enrichment (6-mer frequency, TF over GST control)"
same,binding signal,ERF,"1.44 fold enrichment (6-mer frequency, TF over GST control)"
same,binding signal,ETV3L,"1.38 fold enrichment (6-mer frequency, TF over GST control)"
same,binding signal,ETS2,"1.31 fold enrichment (6-mer frequency, TF over GST control)"
same,binding signal,SPDEF,"1.26 fold enrichment (6-mer frequency, TF over GST control)"
same,binding signal,ETV7,"1.33 fold enrichment (6-mer frequency, TF over GST control)"
same,binding signal,ELF5,"1.4 fold enrichment (6-mer frequency, TF over GST control)"
same,binding signal,ETV3,"1.39 fold enrichment (6-mer frequency, TF over GST control)"
same,binding signal,ETV6,"1.24 fold enrichment (6-mer frequency, TF over GST control)"
